From PubChem BioAssay AID1159580 (chemical genetic matrix, 2015)
In all, about 5,500 compounds went through this assay and about 2,000 (36%) were called active. Inconclusive results (about 18%) are left out. Cut-off read from the data, not from the text of the source: active = normalized growth mostly below about 0.91 (no sharp cut-off); inconclusive = no clear call, values can overlap the other calls; inactive = mostly above about 0.92. Some of the results follow.

Test: chemical genetic growth profiling, strain panel (AID 1159580);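 note: tested at 20 µM; growth read once vehicle control cultures reached saturation at 30 °C; 1 = growth at the plate median or of vehicle wells; lower values mean less growth of the strain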
Details: growth OD

Measured: normalized growth

N#C/C(=C\c1cccc(O)c1)C(=O)O
inactive: S. cerevisiae deletion strains, locus YJR075W, strain HOC1, stronger effect = lower value 0.98 | S. cerevisiae deletion strains, locus YKL009W, strain mrt4, stronger effect = lower value 0.989 | S. cerevisiae deletion strains, locus YKL068W, stronger effect = lower value 0.998 | S. cerevisiae deletion strains, locus YKL085W, strain MDH1 (second series), stronger effect = lower value 0.951 | S. cerevisiae deletion strains, locus YKL085W, strain MDH1, stronger effect = lower value 0.951 | S. cerevisiae deletion strains, locus YKL160W, strain elf1, stronger effect = lower value 0.977 | S. cerevisiae deletion strains, locus YKL190W, strain CNB1, stronger effect = lower value 0.99 | S. cerevisiae deletion strains, locus YKR001C, strain vps1, stronger effect = lower value 1 | S. cerevisiae deletion strains, locus YKR026C, strain gcn3, stronger effect = lower value 1 | S. cerevisiae deletion strains, locus YKR091W, strain srl3, stronger effect = lower value 0.976 | S. cerevisiae deletion strains, locus YLL001W, strain dnm1, stronger effect = lower value 1.03 | S. cerevisiae deletion strains, locus YLL026W, stronger effect = lower value 0.974 | S. cerevisiae deletion strains, locus YLL041C, strain sdh2, stronger effect = lower value 0.984 | S. cerevisiae deletion strains, locus YLR027C, strain aat2, stronger effect = lower value 0.985 | S. cerevisiae deletion strains, locus YLR039C, strain RIC1, stronger effect = lower value 1.01 | S. cerevisiae deletion strains, locus YLR058C, strain SHM2, stronger effect = lower value 0.979 | S. cerevisiae deletion strains, locus YLR102C, strain apc9, stronger effect = lower value 0.988 | S. cerevisiae deletion strains, locus YLR113W, strain HOG1, stronger effect = lower value 0.971 | S. cerevisiae deletion strains, locus YLR221C, strain rsa3, stronger effect = lower value 1.02 | S. cerevisiae deletion strains, locus YLR258W, strain gsy2, stronger effect = lower value 0.977 | S. cerevisiae deletion strains, locus YLR262C, strain YPT6 (second series), stronger effect = lower value 0.974 | S. cerevisiae deletion strains, locus YLR262C, strain YPT6, stronger effect = lower value 0.957 | S. cerevisiae deletion strains, locus YLR268W, strain sec22, stronger effect = lower value 0.987 | S. cerevisiae deletion strains, locus YLR320W, strain mms22, stronger effect = lower value 1.03 | S. cerevisiae deletion strains, locus YLR330W, strain CHS5, stronger effect = lower value 0.989 | S. cerevisiae deletion strains, locus YLR342W, strain FKS1 (second series), stronger effect = lower value 1.09 | S. cerevisiae deletion strains, locus YLR342W, strain FKS1, stronger effect = lower value 0.99 | S. cerevisiae deletion strains, locus YLR357W, strain rsc2, stronger effect = lower value 0.988 | S. cerevisiae deletion strains, locus YLR370C, strain arc18, stronger effect = lower value 0.978 | S. cerevisiae deletion strains, locus YLR371W, strain rom2, stronger effect = lower value 1 | S. cerevisiae deletion strains, locus YLR384C, strain iki3, stronger effect = lower value 0.991 | S. cerevisiae deletion strains, locus YLR418C, strain cdc73, stronger effect = lower value 0.964 | S. cerevisiae deletion strains, locus YML016C, strain PPZ1, stronger effect = lower value 1 | S. cerevisiae deletion strains, locus YML032C, strain rad52, stronger effect = lower value 1.02 | S. cerevisiae deletion strains, locus YML120C, strain ndi1, stronger effect = lower value 0.992 | S. cerevisiae deletion strains, locus YML124C, strain tub3, stronger effect = lower value 1 | S. cerevisiae deletion strains, locus YMR058W, strain fet3, stronger effect = lower value 0.997 | S. cerevisiae deletion strains, locus YMR078C, strain ctf18, stronger effect = lower value 0.996 | S. cerevisiae deletion strains, locus YMR125W, strain sto1, stronger effect = lower value 0.991 | S. cerevisiae deletion strains, locus YMR129W, stronger effect = lower value 0.964 | S. cerevisiae deletion strains, locus YMR205C, strain PFK2, stronger effect = lower value 1.02 | S. cerevisiae deletion strains, locus YMR223W, strain ubp8, stronger effect = lower value 1.05 | S. cerevisiae deletion strains, locus YMR231W, strain pep5, stronger effect = lower value 0.991 | S. cerevisiae deletion strains, locus YMR263W, strain SAP30, stronger effect = lower value 0.979 | S. cerevisiae deletion strains, locus YMR307W, strain GAS1, stronger effect = lower value 1.08 | S. cerevisiae deletion strains, locus YNL067W, strain RPL9B, stronger effect = lower value 0.989 | S. cerevisiae deletion strains, locus YNL071W, strain lat1, stronger effect = lower value 0.997 | S. cerevisiae deletion strains, locus YNL128W, strain TEP1, stronger effect = lower value 0.928 | S. cerevisiae deletion strains, locus YNL153C, strain GIM3, stronger effect = lower value 0.984 | S. cerevisiae deletion strains, locus YNL183C, strain NPR1, stronger effect = lower value 0.915 | S. cerevisiae deletion strains, locus YNL209W, strain ssb2, stronger effect = lower value 1 | S. cerevisiae deletion strains, locus YNL233W, strain BNI4, stronger effect = lower value 1.01 | S. cerevisiae deletion strains, locus YNL248C, strain rpa49, stronger effect = lower value 0.963 | S. cerevisiae deletion strains, locus YNL250W, strain rad50, stronger effect = lower value 0.991 | S. cerevisiae deletion strains, locus YNL271C, strain bni1, stronger effect = lower value 1.01 | S. cerevisiae deletion strains, locus YNL298W, strain CLA4, stronger effect = lower value 1 | S. cerevisiae deletion strains, locus YNL307C, strain MCK1, stronger effect = lower value 1.03 | S. cerevisiae deletion strains, locus YNL322C, strain KRE1 (second series), stronger effect = lower value 0.952 | S. cerevisiae deletion strains, locus YNL322C, strain KRE1, stronger effect = lower value 0.979 | S. cerevisiae deletion strains, locus YNR049C, strain mso1, stronger effect = lower value 0.961 | S. cerevisiae deletion strains, locus YNR052C, strain pop2, stronger effect = lower value 0.995 | S. cerevisiae deletion strains, locus YOL006C, strain TOP1, stronger effect = lower value 0.975 | S. cerevisiae deletion strains, locus YOL012C, strain htz1 1.3 | S. cerevisiae deletion strains, locus YOL147C, strain pex11, stronger effect = lower value 0.994 | S. cerevisiae deletion strains, locus YOR001W, strain rrp6, stronger effect = lower value 1.02 | S. cerevisiae deletion strains, locus YOR061W, strain CKA2, stronger effect = lower value 0.96 | S. cerevisiae deletion strains, locus YOR069W, strain VPS5, stronger effect = lower value 0.997 | S. cerevisiae deletion strains, locus YOR070C, strain gyp1, stronger effect = lower value 0.993 | S. cerevisiae deletion strains, locus YOR080W, strain dia2, stronger effect = lower value 0.984 | S. cerevisiae deletion strains, locus YOR083W, strain WHI5, stronger effect = lower value 0.916 | S. cerevisiae deletion strains, locus YOR106W, strain vam3, stronger effect = lower value 0.924 | S. cerevisiae deletion strains, locus YOR136W, strain idh2, stronger effect = lower value 1.01 | S. cerevisiae deletion strains, locus YOR144C, strain elg1, stronger effect = lower value 0.989 | S. cerevisiae deletion strains, locus YOR184W, strain ser1, stronger effect = lower value 1.06 | S. cerevisiae deletion strains, locus YOR231W, strain MKK1, stronger effect = lower value 0.973 | S. cerevisiae deletion strains, locus YOR265W, strain rbl2, stronger effect = lower value 0.964 | S. cerevisiae deletion strains, locus YOR270C, strain vph1, stronger effect = lower value 0.997 | S. cerevisiae deletion strains, locus YOR290C, strain snf2, stronger effect = lower value 0.967 | S. cerevisiae deletion strains, locus YOR316C, strain cot1, stronger effect = lower value 0.986 | S. cerevisiae deletion strains, locus YPL051W, strain arl3, stronger effect = lower value 0.981 | S. cerevisiae deletion strains, locus YPL055C, strain LGE1, stronger effect = lower value 0.96 | S. cerevisiae deletion strains, locus YPL078C, strain atp4, stronger effect = lower value 0.991 | S. cerevisiae deletion strains, locus YPL106C, strain sse1, stronger effect = lower value 0.961 | S. cerevisiae deletion strains, locus YPL240C, strain hsp82, stronger effect = lower value 0.986 | S. cerevisiae deletion strains, locus YPL241C, strain CIN2, stronger effect = lower value 0.987 | S. cerevisiae deletion strains, locus YPL256C, strain CLN2, stronger effect = lower value 0.977 | S. cerevisiae deletion strains, locus YPR119W, strain clb2, stronger effect = lower value 0.987 | S. cerevisiae deletion strains, locus YPR141C, strain kar3, stronger effect = lower value 0.975 | S. cerevisiae deletion strains, locus YPR163C, strain tif3, stronger effect = lower value 0.998 | S. cerevisiae deletion strains, locus YPR167C, strain met16, stronger effect = lower value 0.981 | S. cerevisiae deletion strains, strain wtn01, stronger effect = lower value 0.98 | S. cerevisiae strains, strain wild type, stronger effect = lower value 1.02
